An excerpt weighted towards active compounds, which were near 2.9% of everything screened.
HEK293 viab: GF-AFC viability counterscreen for inhibitors of alpha-synuclein gene (SNCA) expression; HEK-293-SNCA-luc viability, GF-AFC fluorescence, 24 h; Potency, µM (doses to about 57.1 µM), for the others: top-dose activity change, negative = cytotoxicity, hits mostly cytotoxic; 150,000 tested, 0.12% active;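 further: potency means the concentration at half of the fitted maximal effect; 0% = DMSO-treated cells and -100% = medium-only wells without cells; nearly all actives have a fitted effect of over 30% in size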
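HEK-293-SNCA-luc cells (1500/well) plated 24 h, then exposed 24 h to a dilution series; GF-AFC added 30 min at 37C, fluorescence 405/540 nm; normalised to medium-only and DMSO wells, Hill fit.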
IP6K1 inhibitor: Primary qHTS assay for small molecule inhibitors of Inositol hexaphosphate kinase 1 (IP6K1). Inositol hexakisphosphate kinase 1 (Homo sapiens), Q92551. IP6K1 kinase, ADP-Glo luminescence, 2 h; hits give low values. activity change, % (series mostly up to about 58 µM). 140,000 tested, 0.81% active; in the data active means activity change below about -25%; further: on the % scale 0 is the no-effect control and ±100 the full control effect
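ADP-Glo luminescence measures ADP made by human IP6K1 during a 2 h RT reaction with ATP/IP6 (mix at 1.3 mM/130 uM); top library doses 57.5 and 19.1 uM final.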
SNCA expr inhib: Primary qHTS assay for inhibitors of alpha-synuclein gene (SNCA) expression | HEK-293 SNCA-luciferase knock-in, luminescence, 24 h | Potency, µM (titrated, usually from 57.2 µM), inactives show at the top dose activity change, negative = inhibition, usual class: inhibitors | 140,000 tested, 0.17% active | AID 1671194, 2021;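 further: potency means the concentration at half of the fitted maximal effect; plate controls were DMSO cells for no effect and cell-free wells for full effect; nearly all actives have a fitted effect of over 45% in size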
KDM5B inh: Primary screen for KDM5B Histone Demethylases FDH-coupled qHTS; Lysine-specific demethylase 5B (Homo sapiens), Q9UGL1; KDM5B demethylase, FDH-coupled NADH fluorescence (FDH is formaldehyde dehydrogenase); Potency, µM (top dose mostly 57.7 µM), most hits filed as inhibitors; 220,000 tested, 2.6% active; AID 1347165, 2019; further: potency means the concentration at half of the fitted maximal effect; 0% is about no effect; nearly all actives have a fitted effect of over 70% in size
Target sequence (Q9UGL1 whole entry, looked up): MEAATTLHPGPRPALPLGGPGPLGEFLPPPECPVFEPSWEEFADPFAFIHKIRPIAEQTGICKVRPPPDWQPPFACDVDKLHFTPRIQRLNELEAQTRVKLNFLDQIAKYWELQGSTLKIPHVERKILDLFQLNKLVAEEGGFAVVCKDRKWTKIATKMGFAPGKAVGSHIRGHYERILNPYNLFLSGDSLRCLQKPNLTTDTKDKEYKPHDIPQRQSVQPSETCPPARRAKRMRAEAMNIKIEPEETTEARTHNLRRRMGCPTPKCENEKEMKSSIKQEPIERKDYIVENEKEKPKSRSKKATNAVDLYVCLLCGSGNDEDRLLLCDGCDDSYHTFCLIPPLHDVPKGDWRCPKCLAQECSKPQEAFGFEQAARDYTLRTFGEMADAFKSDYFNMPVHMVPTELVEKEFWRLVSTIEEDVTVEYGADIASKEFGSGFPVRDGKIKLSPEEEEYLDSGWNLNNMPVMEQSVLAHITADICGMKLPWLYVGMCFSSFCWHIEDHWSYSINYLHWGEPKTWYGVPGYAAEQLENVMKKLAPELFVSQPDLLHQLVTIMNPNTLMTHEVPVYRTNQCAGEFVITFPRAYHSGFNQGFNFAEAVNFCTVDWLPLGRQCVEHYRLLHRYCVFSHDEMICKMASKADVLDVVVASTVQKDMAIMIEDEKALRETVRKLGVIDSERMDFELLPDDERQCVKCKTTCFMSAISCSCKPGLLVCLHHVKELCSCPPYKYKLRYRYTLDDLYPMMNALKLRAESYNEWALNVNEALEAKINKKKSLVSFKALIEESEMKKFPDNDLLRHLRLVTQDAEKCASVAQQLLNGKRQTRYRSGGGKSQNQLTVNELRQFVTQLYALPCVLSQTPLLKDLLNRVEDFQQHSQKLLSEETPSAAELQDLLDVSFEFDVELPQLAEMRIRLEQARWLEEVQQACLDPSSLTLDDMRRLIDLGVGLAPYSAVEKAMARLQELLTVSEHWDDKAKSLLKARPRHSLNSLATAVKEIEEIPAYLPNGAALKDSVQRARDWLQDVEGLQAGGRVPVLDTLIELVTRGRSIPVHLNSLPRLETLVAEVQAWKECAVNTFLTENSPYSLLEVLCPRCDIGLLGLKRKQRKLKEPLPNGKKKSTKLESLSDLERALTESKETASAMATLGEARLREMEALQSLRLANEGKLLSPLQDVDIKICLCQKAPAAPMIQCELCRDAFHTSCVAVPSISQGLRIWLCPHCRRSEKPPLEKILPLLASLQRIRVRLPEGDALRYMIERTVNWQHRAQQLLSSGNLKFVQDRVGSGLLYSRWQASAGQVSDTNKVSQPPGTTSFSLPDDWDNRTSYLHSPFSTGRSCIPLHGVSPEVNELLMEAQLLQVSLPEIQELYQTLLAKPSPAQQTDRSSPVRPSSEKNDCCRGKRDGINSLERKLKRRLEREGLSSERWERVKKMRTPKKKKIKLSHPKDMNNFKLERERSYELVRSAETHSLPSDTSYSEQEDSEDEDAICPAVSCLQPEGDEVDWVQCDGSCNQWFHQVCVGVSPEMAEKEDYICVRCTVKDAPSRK
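Compound dilutions met 200 nM (final) KDM5BΔAP for 10 min at room temperature before substrate addition. The substrate mix held 12.5 µM H3K4me3 with cofactors 25 µM α-ketoglutarate and 50 µM Fe²⁺. NADH signal gain over 30 min defined activity.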
IP6K1 inh cnf: Confirmatory qHTS assay for small molecule inhibitors of Inositol hexaphosphate kinase 1 (IP6K1); shares compounds with IP6K1 inhibitor; recombinant IP6K1 kinase, ADP-Glo luminescence, 2 h; Potency, µM (highest dose often 49 µM), for inactives: at the highest dose activity change, negative = inhibition, most hits filed as inhibitors; 1,200 tested, 13% active; further: potency means the concentration at half of the fitted maximal effect; on the % scale 0 is the no-effect control and ±100 the full control effect; nearly all actives have a fitted effect of over 65% in size
* = called active by the depositor; i = inactive; ? = inconclusive; . = no result shown; [ ] = another dose, or the depositor's remark. Unless noted, the call rests on the fitted dose curve; in most records, active means well fitted curve in the direction sought with a large enough effect; inconclusive means small, poorly fitted or top-dose-only effect, or another doubt; inactive means no such curve, though single readings can be large; an effect the other way counts as inactive or inconclusive.

SMILES	HEK293 viab	IP6K1 inhibitor	SNCA expr inhib	KDM5B inh	IP6K1 inh cnf
CNCC(=O)N1CCCC(N2CCN(Cc3ccc4c(c3)OCO4)CC2)C1 (centres undefined)	3%	-37*	2%	?	-8%
c1cc(Nc2cc(C3CC3)[nH]n2)nc(Nc2ccc3nc[nH]c3c2)n1	-36%	-27*	.	.	?
c1ccc(-c2ccnc3nc(CCC4CCCC4)nn23)nc1	7%	1	16%	?	.
O=C(O)c1cccc(Nc2ncnc3ccc(Br)cc23)c1	0%	-26*	10%	?	?
CC(C)N1C(=O)C(CC(=O)NCCCN2CCCc3ccccc32)=C2CCCCC21 (centres undefined)	-11%	7	2%	.	.
COC(=O)[C@H](C(C)C)N(Cc1cn(Cc2ccc(C)cc2)nn1)S(=O)(=O)c1ccccc1Br	.	.	.	i	.
Cc1nc2c(OCC(=O)c3ccccc3)cccn2c(=O)c1-c1cc(C)n(-c2ccccc2)n1	3%	-18	21%	?	.
CCN1CC(C(=O)N2CCCC(c3ccccc3)(c3ccccc3)C2)CC1=O (centres undefined)	-6%	-34*	-3%	i	-12%
O=C(C1CCCN1C(=O)C1CC1)N1CCC(c2nc3ccncc3[nH]2)C1 (centres undefined)	11%[87.6 µM]	-27*	5%[87.6 µM]	.	-4%
CN1CCOc2c(C(=O)NCc3cnn(C)c3)cc(-c3ccc([S+](C)(=O)[O-])cc3)cc21	-14%[87.6 µM]	-15	-3%[87.6 µM]	?	.
O=C(Nc1ccc(N2CCC(N3CCCCC3)CC2)c(C(=O)O)c1)c1ccccc1	4%	-37*	15%	?	?
O=C(NCc1ccco1)c1ccc2c(c1)N(Cc1ccccc1)C(=O)c1ccccc1S2	?	-28*	?	?	?
CCCN1CCN(CCCNC(=O)c2cc3c(Cl)nc4ccccc4c3s2)CC1	4%	-5	-18%	i	.
COc1ccccc1CN1CCc2nc(N3CCN(C)CC3)[nH]c(=O)c2CC1	-8%	0	33%	i	.
COCC(C)Nc1oc(-c2ccc(Cl)cc2)nc1C#N (centres undefined)	.	.	.	i	.
CCN(c1ccccc1)c1nnc(NC(=O)Nc2cccc(Cl)c2C)s1	3%	-102*	-12%	i	-22%
CCc1noc(-c2cccn3c(CNC(=O)c4ccc(Cl)cc4)nnc23)n1	-4%	9	-16%	?	.
Cc1ccc2oc([C@H]3CCN(Cc4cccc(Cl)c4)C3)nc2c1	14%[87.6 µM]	18	72%[87.6 µM]	?	.
CC(C)c1ccc(NC(=O)c2ccc(=O)n(Cc3ccccc3)c2)cc1	-23%	-28*	5%	?	-25%
OCC1OC(Oc2cc(O)cc(/C=C/c3ccc(O)cc3)c2)C(O)C(O)C1O (centres undefined)	4%	-4	.	.	.
COc1ccc(NC(=O)Cc2csc(COc3cccc(C)c3)n2)cc1OC	-2%	-27*	3%	?	34%
Cc1ccccc1C(=O)Nc1cccc(-c2nc3cccnc3s2)c1	-12%	-29*	15%	?	?
Cc1ccc(NS(=O)(=O)c2ccc3c(c2)CCCN3C(=O)C2CCC2)c(C)c1	-13%	12	-8%	i	.
O=C1C[C@@H](c2ccc(O)cc2)Oc2cc(O)ccc21	-8%	-35*	.	.	?
COc1ccc(-c2nc3c(c(SCC(=O)Nc4cccc(O)c4)n2)Cc2c(CO)cnc(C)c2O3)cc1	-22%	-29*	-8%	?	-3%
CC(=O)Nc1ccc(-n2c(CCC(=O)O)ccc2-c2ccc(Br)cc2)cc1	2%	-41*	-8%	?	-8%
COc1ccc(-c2ccc(C(=O)N(C)c3ccccc3)cc2)nn1	.	-17	.	.	?
COc1ccc(C(=O)NNC(=O)CC2Sc3ccc(Cl)cc3NC2=O)cc1OC (centres undefined)	.	.	.	i	.

Compound activity: PubChem BioAssay, National Center for Advancing Translational Sciences (NCATS)
